# Measured values taken from PubChem BioAssay (NCATS).
# Results filed as inconclusive are left out. A call without a number means that no potency is given here. The source made the active and inactive calls. Calls follow the shape of the dose curve; as a rule, active = well fitted inhibition curve with a large enough effect; inconclusive = small, poorly fitted or top-dose-only effect; inactive = flat fitted curve, though single readings scatter. Where a SMILES comes first, the peptide text is derived from it.
# Biological target: Glutathione peroxidase 1 (Homo sapiens) (UniProt P07203)
# Test: Primary qHTS Assay for Inhibitors of Recombinant Selenoprotein Glutathione Peroxidase 1 (GPX1) (AID 1845191); also: nearly all actives have a fitted effect of over 65% in size
# Summary of the method: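 GR-coupled assay: compounds preincubated 30 min at room temperature with GPX1, then reaction started with CHP; final 10 nM GPX1, 1 mM GSH, 0.5 mM CHP, 0.5 mM NADPH, 100 nM GR, 0.01% BSA, pH 7.5 Tris buffer. NADPH fluorescence (340/450 nm) read at 0 and 15 min.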
# Sequence of Glutathione peroxidase 1 (Homo sapiens) (P07203 whole entry, looked up): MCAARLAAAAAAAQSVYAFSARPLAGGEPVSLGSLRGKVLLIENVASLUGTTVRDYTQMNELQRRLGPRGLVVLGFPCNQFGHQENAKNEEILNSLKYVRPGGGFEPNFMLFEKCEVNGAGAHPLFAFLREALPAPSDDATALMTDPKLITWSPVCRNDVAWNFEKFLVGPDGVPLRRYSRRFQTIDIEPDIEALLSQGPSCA
smiles,measurement,value
C[C@@H](O)[C@H](N)C(=O)N1CCC[C@H]1C(=O)N1CCC[C@H]1C(=O)N[C@H](C(N)=O)[C@@H](C)O (H-TPPT-NH2),outcome,inactive [at 9.52 µM]
CC(/C=C/C1(O)C(C)CC(O)CC1(C)C)OC1OC(CO)C(O)C(O)C1O (centres undefined),Potency,inactive
CC1CCC2(NC1)OC1C(=O)C3C4CCC5CC(O[C@@H]6O[C@H](CO)[C@@H](O)[C@H](O)[C@H]6O[C@@H]6O[C@@H](C)[C@H](O)[C@@H](O)[C@H]6O)CCC5(C)C4CCC3(C)C1C2C (some centres undefined),Potency,inactive
COC(=O)C1C(CC(C)=O)C=CC(O)C12Oc1cc(C)cc(O)c1C2=O (centres undefined),Potency,inactive
CC(C)NC[C@H](O)COc1ccc(CCOCC2CC2)cc1,Potency,inactive
CC1CCC2C(C)(C)C(O)CCC2(C)C12Cc1c(O)cc3c(c1O2)CN(C(CCC(N)=O)C(=O)O)C3=O (centres undefined),Potency,inactive
Cc1nn(C)c2c1C(c1ccc(C(F)(F)F)cc1)C(C#N)=C(N)O2 (centres undefined),Potency,inactive
CC1NC(=O)C(Cc2c[nH]c3ccccc23)NC1=O (centres undefined),Potency,inactive
COc1cccc(-c2ccc([C@@H](Oc3cc(-c4ccc(C[C@H](N)C(=O)O)cc4)nc(N)n3)C(F)(F)F)cc2)c1,Potency,inactive
C=CC1(C)CC(OC(=O)C(=C)C(O)COC(C)=O)C(C(=C)C(=O)OC)C(O)C1C(=C)CO (centres undefined),Potency,inactive
C=C1CCC[C@]2(C)C[C@]3(O)OC(=O)C(C)=C3C[C@@H]12,Potency,inactive
CC(=O)O[C@H]1CC[C@@]2(CI)C(=CC[C@@H]3[C@@H]2CC[C@]2(C)[C@@H]([C@H](C)CCCC(C)C)CC[C@@H]32)C1,"activity, negative = inhibition",1.81% [at 9.52 µM] (inactive)
O=C(/C=C/c1ccc(O)cc1)OCC1=C[C@@H](O)[C@@H]2C=CO[C@@H](O[C@@H]3O[C@H](CO)[C@@H](O)[C@H](O)[C@H]3O)[C@H]12,Potency,inactive
COc1ncc(-c2ccc3c(Nc4cc(Oc5cc(F)cc(F)c5)cc(C(=O)O)c4)c(S(=O)(=O)NC4CC4)cnc3c2)c(OC)n1,Potency,inactive
CC1(C)CCC(C)(C)c2cc3c(cc21)Sc1ccccc1N=C3c1ccc(C(=O)O)cc1,Potency,inactive
O=C1NC(Cc2ccc(O)cc2)C(=O)N2CCCC12 (centres undefined),Potency,inactive
C=C1[C@H]2CC[C@]3(O)[C@@](CC[C@@H]4[C@](C)(C(=O)O)CCC[C@]43C)(C2)[C@H]1OC(=O)/C(C)=C\C,Potency,inactive
COc1ccc(C)c2sc(NC(=O)c3ccncc3)nc12,Potency,inactive
CC1=C2[C@@H]([C@H](C)CC[C@H]2/C=C(\C)C(=O)O)[C@H](O)C1,Potency,inactive
C/C=C/C1=CC2=CC(=O)C(C)(O)C(OC(=O)c3c(C)cc(O)cc3O)C2CO1 (centres undefined),Potency,inactive
C/C1=C\C[C@H](O[C@@H]2O[C@H](CO)[C@@H](O)[C@H](O)[C@H]2O)/C(C)=C/[C@H]2OC(=O)[C@H](C)[C@@H]2CC1,Potency,inactive
O=C(O)CCc1cc2ccoc2cc1O[C@@H]1O[C@H](CO[C@@H]2OC[C@](O)(CO)[C@H]2O)[C@@H](O)[C@H](O)[C@H]1O,Potency,inactive
CCOC(=O)N1CCC(NCCNC(=O)c2ccccc2C)CC1,Potency,inactive
CC(C)=CC/C=C(/C)[C@H]1CC[C@]2(C)[C@@H]1[C@H](O)CC1[C@@]3(C)CC[C@H](O)C(C)(C)[C@@H]3[C@@H](O[C@@H]3O[C@H](CO)[C@@H](O)[C@H](O)[C@H]3O[C@@H]3O[C@@H](C)[C@H](O)[C@@H](O)[C@H]3O)C[C@]12C (some centres undefined),Potency,inactive
CC1OC(OC2C(O)C(C(=O)O)OC(OC3CCC4(C)C(CCC5(C)C4C=CC4=C6CC(C)(C)CC(O)C6(C)CCC45C)C3(C)C)C2OC2OCC(O)C(O)C2O)C(O)C(O)C1O (centres undefined),Potency,inactive
CC1(C)CC[C@]2(C(=O)O)CC[C@]3(C)C(=CCC4[C@@]5(C)CC[C@H](O[C@@H]6O[C@H](C(=O)O)[C@@H](O)[C@H](O)[C@H]6O)C(C)(CO)C5CC[C@]43C)C2C1 (some centres undefined),Potency,inactive
CC[N+](CC)(CC)CCC(O)(c1ccccc1)C1CCCCC1 (centres undefined),Potency,inactive
CC(Oc1ccccc1)C(=O)N[C@@H]1C(=O)N2[C@@H]1SC(C)(C)[C@@H]2C(=O)O (some centres undefined),Potency,inactive
CC1OC(OC2C(C)OC(OC3C(OC(=O)/C=C/c4ccc(O)cc4)C(CO)OC(OC4(COC(=O)/C=C/c5ccc(O)cc5)OC(CO)C(O)C4O)C3OC3OCC(O)(CO)C3O)C(O)C2O)C(O)C(O)C1O (centres undefined),Potency,inactive
Cc1c(N2C(=O)c3ccc(C(=O)O)cc3C2=O)c(=O)n(-c2ccccc2)n1C,Potency,inactive
CON(C)C(=O)N1N=C(c2cc(F)ccc2F)S[C@@]1(CCCN)c1ccccc1,Potency,inactive
CCNC(=O)CCC/C=C\C[C@@H]1[C@@H](/C=C/C(O)CCc2ccccc2)[C@@H](O)C[C@@H]1O (some centres undefined),Potency,inactive
COc1c2c(c(C)c3c1C(=O)OC3)OC1(C)CC(O)C3(O)C(C)(C)OC(=O)CCC3(C)C1C2 (centres undefined),Potency,inactive
C[C@@H]1CC[C@]2(C(=O)O)CC[C@]3(C(=O)O)C(=CCC4[C@@]5(C)CC[C@H](O[C@@H]6O[C@@H](C)[C@H](O[C@@H]7O[C@H](CO)[C@@H](O)[C@H](O)[C@H]7O)[C@@H](O)[C@H]6O)C(C)(C)C5CC[C@]43C)C2[C@H]1C (some centres undefined),Potency,inactive
O=C(O)Cc1nn(Cc2nc3cc(C(F)(F)F)ccc3s2)c(=O)c2nccnc12,Potency,inactive
CC(=O)C1CCC2(C)C3=C(CCC12C)C1(C)CCC(=O)C(C)(C)C1CC3 (centres undefined),Potency,inactive
COC1CC(=O)C23C(=O)NC(CC(C)C)C2C(C)C(C)=CC3/C=C(\C)CCC1O (centres undefined),Potency,inactive
CC1CCC2(C(=O)OC3OC(CO)C(O)C(O)C3O)CCC3(C)C(=CCC4C5(C)CC(O)C(O)C(C)(C(=O)O)C5CCC43C)C2C1(C)O (centres undefined),Potency,inactive
COc1cc2c(cc1O)C1(Cc3ccc4c(c3C1=O)OCO4)N(C)CC2 (centres undefined),Potency,inactive
